Structures are written as SMILES. Where “and” joins values, the source holds several entries; their conditions need not be identical. Identical values can stand only once. Records with an inconclusive call do not appear. Unmarked numbers belong to inactive results. Calls of active or inactive are those of the source. The call rests on the fitted dose curve; in most records, active means well fitted cell-killing curve with a large enough effect in the repeat runs; inconclusive means weak or mixed curves, or effect the other way; inactive means flat fitted curve, though single readings scatter.

Assay [1] can be described thus: cAMP Responsive Elements (CRE) small molecule antagonists, cell-based qHTS assay: qHTS cell viability counter screen (AID 2060913). Further: nearly all actives have a fitted effect of over 40% in size. Further: potency means the concentration at half of the fitted maximal effect. The note with it: CRE-bla HEK293T viability, CellTiter-Glo luminescence, 5 h; series mostly up to 92.4 µM. The method in brief: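 CRE-bla HEK293T cells (2,000/well, 18 h) given compound plus NKH477 0.25 uM final for 3 h at 37C; viability counter-screen by CellTiter-Glo luminescence in same wells after 30 min.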
On the technique in general: In qHTS, concentration-response curves come from the screen itself.

Assay [2] is described as follows: cAMP Responsive Elements (CRE) small molecule agonists, cell-based qHTS assay: qHTS cell viability counter screen (AID 2060914). Further: nearly all actives have a fitted effect of over 50% in size. The following applies: CRE-bla HEK293T viability, CellTiter-Glo luminescence, 5 h; series mostly up to 92.4 µM. The method in brief:
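Luminescence read-out (CellTiter-Glo, 30 min RT) of ATP-based viability in CRE-bla HEK 293T cells, run in the same wells as the β-lactamase reporter assay after 3 h compound treatment at 37 °C.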
On the % scale 0 is the no-effect control and ±100 the full control effect.

In the case of `CCCCCC1C(=O)CCC1CC(=O)OC` (stereo not drawn), the Potency entry in assay [1] and in assay [2] was “inactive” throughout.

Regarding `C=CCCC(=O)O`, the Potency result in assay [1] and in assay [2] was “inactive” throughout.

On to `CCCc1ccccc1`, for which the Potency result in assay [1] and in assay [2] was “inactive” each time.

With `Cc1ccc(C(=O)O)cc1[N+](=O)[O-]`, the Potency entry in assay [1] and in assay [2] was “inactive” in each case.

With `O=C1O[C@@H]2[C@@H](O)[C@H](O)O[C@@H]2[C@H]1O`, the Potency entry in assay [1] and in assay [2] was “inactive” throughout.

For the compound `OCCO`, the Potency result in assay [1] and in assay [2] was “inactive” throughout.

As for `COc1ccc(C(=O)Nc2nc3ccccc3c(NCc3ccccc3)c2C#N)cc1`, the Potency result in assay [1] and in assay [2] was “inactive” in each case.

`CCOC(=O)OCC/C(SC(=O)OCC)=C(\C)N(C=O)Cc1cnc(C)nc1N`: the Potency result in assay [1] and in assay [2] was “inactive” throughout.

For the compound `CC(C)CC(C)O` (stereo not drawn), the Potency result in assay [1] and in assay [2] was “inactive” in each case.

With `N=c1nc(N2CCCCC2)cc(N)n1O`, the Potency entry in assay [1] and in assay [2] was “inactive” throughout.

Take `Cn1cnc2ncnc(N)c21`: the Potency result in assay [1] and in assay [2] was “inactive” throughout.

Regarding `Cc1onc(-c2ccccc2Cl)c1C(=O)N[C@@H]1C(=O)N2[C@@H]1SC(C)(C)[C@@H]2C(=O)O`, the Potency result in assay [1] and in assay [2] was “inactive” throughout.

As for `CCOCCO`, the Potency result in assay [1] and in assay [2] was “inactive” in each case.

For `Nc1ccc(S(=O)(=O)O)c(N)c1`, the Potency entry in assay [1] and in assay [2] was “inactive” throughout.

With `CCCCC(CC)COCCC#N` (stereo not drawn), the Potency result in assay [1] and in assay [2] was “inactive” in each case.

Take `C=C(C)C(=O)OCCCCCCCCCCOC(=O)C(=C)C`: the Potency entry in assay [1] and in assay [2] was “inactive” each time.

On to `COC(=O)CC(C)CCC=C(C)C` (stereo not drawn), for which the Potency entry in assay [1] and in assay [2] was “inactive” each time.

Take `COC(=O)N[C@H](C(=O)N[C@@H](Cc1ccccc1)[C@@H](O)CN(Cc1ccc(-c2ccccn2)cc1)NC(=O)[C@@H](NC(=O)OC)C(C)(C)C)C(C)(C)C`: the Potency result in assay [1] and in assay [2] was “inactive” throughout.

For the compound `C1CCOC1`, the Potency result in assay [1] and in assay [2] was “inactive” in each case.

Take `CCOC(=O)[C@H](CCc1ccccc1)N[C@@H](C)C(=O)N1Cc2cc(OC)c(OC)cc2C[C@H]1C(=O)O`: the Potency entry in assay [1] and in assay [2] was “inactive” throughout.

With `Cc1cc(O)ccc1O`, the Potency entry in assay [1] and in assay [2] was “inactive” in each case.

As to `c1ccc2ccccc2c1`, the Potency result in assay [1] and in assay [2] was “inactive” each time.

As for `CCC(C)(CCC(C)C)C(=O)[O-].CCC(C)(CCC(C)C)C(=O)[O-].[Zn+2]` (stereo not drawn), the Potency result in assay [1] and in assay [2] was “inactive” in each case.

For the compound `CCCCCCCCCCCCCCN(CCO)CCO`, the Potency result in assay [1] and in assay [2] was “inactive” in each case.

`CC(=O)N1C[C@H](O)C[C@H]1C(=O)O`: the Potency entry in assay [1] and in assay [2] was “inactive” throughout.

Turning to `C=C(C)C(=O)OCC(C)(C)COC(=O)C(=C)C`, the Potency result in assay [1] and in assay [2] was “inactive” in each case.

Take `COc1ccc2nc(SCc3ncc(C)c(OC)c3C)[nH]c2c1`: the Potency entry in assay [1] and in assay [2] was “inactive” throughout.

Regarding `OCCCO`, the Potency entry in assay [1] and in assay [2] was “inactive” throughout.

As for `BrCc1cccc(Oc2ccccc2)c1`, the Potency result in assay [1] and in assay [2] was “inactive” each time.

For `O=C1CC2(CCCC2)CC(=O)N1`, the Potency entry in assay [1] and in assay [2] was “inactive” in each case.

With `CNC[C@H](O)c1ccc(O)c(O)c1`, the Potency entry in assay [1] and in assay [2] was “inactive” throughout.

`CCOc1ncc(F)c(=O)[nH]1`: the Potency entry in assay [1] and in assay [2] was “inactive” throughout.

Take `Cc1cc(C(=O)O)ccc1[N+](=O)[O-]`: the Potency result in assay [1] and in assay [2] was “inactive” each time.

On to `CC(=O)OCC(C)C`, for which the Potency result in assay [1] and in assay [2] was “inactive” in each case.

For `NC(CCC(=O)O)C(=O)O` (stereo not drawn), the Potency result in assay [1] and in assay [2] was “inactive” each time.

For `Oc1ccc(C2CNCCc3c2cc(O)c(O)c3Cl)cc1` (stereo not drawn), the Potency result in assay [1] and in assay [2] was “inactive” in each case.

With `Cc1ccc2c(Cl)cc(Cl)c(O)c2n1`, the Potency result in assay [1] and in assay [2] was “inactive” each time.

On to `CCCCCCCCOS(=O)(=O)O`, for which the Potency entry in assay [1] and in assay [2] was “inactive” throughout.

For `CCC(Cl)CC(Cl)C(Cl)C(Cl)C(Cl)C(C)Cl` (stereo not drawn), the viability change, negative = cytotoxic in assay [1] was -10.4% [at 18.9 µM]. Moreover, in assay [2], the activity change, negative = cytotoxicity is -0.221% [at 18.9 µM].

On to `CCCCCCCCCCCCCC(=O)OC(C)C`, for which the Potency entry in assay [1] and in assay [2] was “inactive” in each case.

For the compound `[Cl][Au]([Cl])[Cl]`, the Potency entry in assay [1] and in assay [2] was “inactive” in each case.

As to `CC[C@H]1CN2CCc3cc(OC)c(OC)cc3[C@@H]2C[C@@H]1C[C@H]1NCCc2cc(OC)c(OC)cc21`, the Potency result in assay [1] and in assay [2] was “inactive” in each case.

Take `CCOC(/C=C(\C)CCC=C(C)C)OCC`: the Potency entry in assay [1] and in assay [2] was “inactive” each time.

As for `Cc1cc(C2CCCCC2)n(O)c(=O)c1`, the Potency result in assay [1] and in assay [2] was “inactive” throughout.

In the case of `CC(=O)Oc1ccc(C)cc1`, the Potency result in assay [1] and in assay [2] was “inactive” each time.

As to `CN(C)CCCN1c2ccccc2Sc2ccccc21`, the Potency result in assay [1] and in assay [2] was “inactive” each time.

As for `CC(=O)[C@H]1CC[C@H]2[C@@H]3CCC4=CC(=O)CC[C@]4(C)[C@H]3CC[C@]12C`, in assay [1], the Potency was 60.8 µM (active) and 61.1 µM (active). Further, the Potency entry in assay [2] is “inactive”.

`Cc1ccc(Cl)cc1`: the Potency entry in assay [1] and in assay [2] was “inactive” throughout.

In the case of `CN1CCN(c2ccccc2/C=C2\SCCN(c3ccc(Cl)c(Cl)c3)C2=O)CC1`, the Potency entry in assay [1] and in assay [2] was “inactive” throughout.

Take `Cc1ccc(S(=O)(=O)NC2CCCCC2)cc1`: the Potency result in assay [1] and in assay [2] was “inactive” throughout.

For `NNc1ccc(C(=O)O)cc1`, the Potency result in assay [1] and in assay [2] was “inactive” each time.

Turning to `CC(O)CO` (stereo not drawn), the Potency entry in assay [1] and in assay [2] was “inactive” each time.

Turning to `CN(C)[C@@H](CCOc1cccc2ccccc12)c1ccccc1`, the Potency result in assay [1] and in assay [2] was “inactive” each time.

With `CCc1cccc2c3c([nH]c12)C(CC)(CC(=O)O)OCC3` (stereo not drawn), the Potency entry in assay [1] and in assay [2] was “inactive” in each case.

Values taken from PubChem BioAssay (Tox21).
